ID4 SMM: ID4 (human) binding; 1.2% of 31,000 active; calls only; AID 624137; small molecule microarray, Flag-ID4 binding, fluorescence F/B; P47928; call rule not given here;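 further: a binder raises fluorescence above local background on the spot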
Numbers without * were called inactive. Only a selection was taken, and hits are over-represented in it overall.

How did CCOC(=O)[C@@H]1[C@@H]2NC(=O)N(C)[C@@]1(COCc1ccc(OC)cc1)Oc1ccccc12 do in these assays?
ID4 SMM: inactive

How did Cc1ccc2c(c1)-c1cc(C)nn1C(c1cccnc1)N2 (stereo not drawn) do in these assays?
ID4 SMM: inactive

Results for CN1C(=O)COc2c(C(=O)NC3CN4CCC3CC4)cc(Cl)cc21 (stereo not drawn) ?
ID4 SMM: inactive

What do the screens show for `Cn1cc(C(=O)C(=O)N[C@H]2CN3CCC2CC3)c2ccccc21`?
ID4 SMM: inactive

What do the screens show for `O=C(N[C@H]1CN2CCC1CC2)c1ccc(Cl)cc1`?
ID4 SMM: active

Screening results: PubChem, Broad Institute
